Activity calls are given as the source filed them.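 The calls were made as follows: active = high combined rank on largest and smallest cell-count-weighted shift across three tests, rank score above 45, floors 50 and 25 (some results past the limit were not filed as active); inactive = the rest.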

The nature of the test: activators of LNCaP cell differentiation, retest, confirmation, side scatter shift, flow cytometry (AID 1069).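 Also: LNCaP human prostate cancer cells in low-serum medium with charcoal-stripped FBS; percent of cells with raised granularity gated so DMSO controls show 10%.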 The following applies: 4 d, stronger effect = higher value. In general terms: In flow cytometry, cells or beads pass a laser one at a time.

Take `CCN1CCN(CCNC(=O)C2CCCN(Cc3nc(-c4cccc(Cl)c4)oc3C)C2)CC1` (stereo not given): the side scatter shift was 14.3% (inactive) (at 100 µM) and 32.2% (side scatter shift, at 10 µM).
In the case of `Cc1ccccc1CN1CCN(CC(=O)NCCCN2CCN(c3ccc(F)cc3)CC2)C1=O`, the side scatter shift is 3.3% (inactive) (at 100 µM) and 5.15% (side scatter shift, at 10 µM).
Turning to `CCCOc1ccc2nc(NC(=O)OC)[nH]c2c1`, the side scatter shift runs as follows: (at 100 µM) 8.3% (inactive); (side scatter shift, at 10 µM) 2.95%.
On the same counts, the results for `N=c1n(CCN2CCCCC2)c2ccccc2n1CC(O)COc1ccccc1` (stereo not given) are 20% (active) and 50.2%.
With `CCOC(=O)N1CCC(NC(=O)C2CCCN(Cc3nc(-c4cccc(Cl)c4)oc3C)C2)CC1` (stereo not given), the side scatter shift was 21.2% (inactive) (at 100 µM) and 5.35% (side scatter shift, at 10 µM).
For `COc1ccc2cc3cc(C(=O)Nc4ccccc4N4CCN(C)CC4)oc3nc2c1`, the side scatter shift is, setting by setting: (at 100 µM) 68.3% (active); (side scatter shift, at 10 µM) 42.7%.
On to `O=C(c1ccccc1)c1ccc(N2CCNCC2)cc1`, for which the side scatter shift is, setting by setting: (at 100 µM) 63% (active); (side scatter shift, at 10 µM) 7.95%.
On to `CCCc1ccc(Oc2cn[nH]c2-c2ccc(O)c(C)c2O)cc1`, for which the side scatter shift (at 100 µM) was 40% (inactive) and the side scatter shift (side scatter shift, at 10 µM) was determined as 4.85%.
For the molecule `CCOC(=O)c1c(-c2ccc(C)o2)csc1NC(=O)CN1CCN(CC)CC1`, the side scatter shift (at 100 µM) is 22.2% (inactive) and the side scatter shift (side scatter shift, at 10 µM) was 8.3%.
Consider `COc1ccc(-n2c3c(cc(C(=O)N4CCC(C)CC4)c2=O)C(=O)CC(C)(C)C3)cc1`, for which the side scatter shift (at 100 µM) was 20% (inactive) and the side scatter shift (side scatter shift, at 10 µM) stood at 1.8%.
Regarding `COC(=O)Nc1sc2c(c1C(N)=O)CCCCCC2`, the side scatter shift runs as follows: (at 100 µM) 10% (inactive); (side scatter shift, at 10 µM) 5.65%.
For the molecule `Cc1cc(=O)n2nc(N3CCCC(C(=O)NCCCN4CCc5ccccc5C4)C3)sc2n1` (stereo not given), the side scatter shift reads like this: (at 100 µM) 17.4% (inactive); (side scatter shift, at 10 µM) 9.3%.
For `CCc1ccc(-c2nc(CN3CCC(C(=O)NCCc4ccc(OC)c(OC)c4)CC3)c(C)o2)cc1` the same measures were 35.3% (inactive) and 21%.
For the molecule `COc1ccccc1NC(=O)c1nc[nH]c1C(=O)Nc1ccccc1OC`, the side scatter shift reads like this: (at 100 µM) 50.5% (inactive); (side scatter shift, at 10 µM) 5.65%.
`c1ccc(N2CCN(c3nnc(Cc4cccnc4)c4ccccc34)CC2)nc1`: the side scatter shift is, setting by setting: (at 100 µM) 17.5% (inactive); (side scatter shift, at 10 µM) 8%.
On the same counts, the results for `CCC(C)NC(=O)c1cn(C)c(=O)c2cc(OC)c(OC)cc12` (stereo not given) are 25.6% (inactive) and 5.2%.
`CCN1CCN(c2ncc(C(=O)Nc3cc(Cl)c(OC)cc3OC)c3ccccc23)CC1`: the side scatter shift is 53.7% (inactive) (at 100 µM) and 19.2% (side scatter shift, at 10 µM).
For `Cc1nc2ncnn2c(C)c1CCC(=O)NCCCN1CCN(c2cccc(Cl)c2)CC1`, the side scatter shift runs as follows: (at 100 µM) 37.9% (inactive); (side scatter shift, at 10 µM) 8.55%.
`COc1cc(C2C3=C(Nc4ncnn42)c2ccccc2CC3)cc(OC)c1OC` (stereo not given): the side scatter shift runs as follows: (at 100 µM) 11.2% (inactive); (side scatter shift, at 10 µM) 4.5%.
`Cn1c(=O)n(C)c2cc(CN3C(=O)OC(C)(C)C3(C)O)ccc21` (stereo not given): the side scatter shift is 7.1% (inactive) (at 100 µM) and 2.45% (side scatter shift, at 10 µM).

(Values after PubChem BioAssay AID1069 (NMMLSC, 2008).)
